The source of these data is PubChem BioAssay.

Experiment [1] is described as follows: antimalarial activity against Dd2 strain (AID 2302;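 active = growth inhibition above 50% at the single 2 µM test dose, taken to imply half-maximal potency below 2 µM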;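 note: 0% = DMSO untreated growth and 100% = chloroquine plus artemisinin killed control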). As to conditions: P. falciparum Dd2 in RBCs, LDH growth readout, 72 h; at 2 µM; active compounds read high.
The nature of experiment [2]: HepG2 cytotoxicity, primary screen, cytotoxicity control for P. falciparum antimalarial project, cell-based, ATP luminescence (AID 2303;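 active = inhibition above 50%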;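 note: 0% = DMSO wells and 100% = digitonin-killed cells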). As to conditions: HepG2 viability, 24-48 h, at 10 µM, active compounds read high.
The target in experiment [3] is L-lactate dehydrogenase (Plasmodium falciparum (isolate CDC / Honduras)) (UniProt Q27743). The experiment is described as follows: PfLDH activity inhibition – cell lysate, 3D7 strain, counter-screen for P. falciparum growth inhibition project (AID 2304).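 Note: 0% = vehicle and 100% = reference inhibitor.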 The following applies: P. falciparum 3D7 crude extract, LDH APAD/NBT absorbance; at 2 µM; active compounds read high. (The purpose of a counterscreen is to sort out artefacts and off-target activity.)

Experiment [4] is described as follows: inhibition of 3D7 malaria parasite growth – strain 3D7 (AID 2306).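 Note: 0% = DMSO wells and 100% = chloroquine plus artemisinin control wells.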 As to conditions: P. falciparum 3D7 erythrocytic growth, LDH absorbance, 72 h; at 2 µM; active compounds read high.
In experiment [5] the target is Calcium-dependent protein kinase 1 (Plasmodium falciparum (isolate 3D7)) (UniProt P62344). The experiment can be described thus: PfCDPK1 kinase inhibitors, biochemical, TCAMS library (AID 1159585; cut-off not given, nearly all actives have IC50 up to about 0.98 µM;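 note: inhibitors leave more ATP so luminescence rises with inhibition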). As to conditions: recombinant PfCDPK1, Kinase-Glo ATP depletion luminescence. Background: Kinase-Glo reads ATP consumption through a luciferase reaction.
Experiment [6] concerns the target Plasmodium falciparum protein kinase 6 (PK6, PF3D7_1337100) (UniProt Q8IDW1). The experiment is described as follows: PfPK6 kinase inhibitors, biochemical, TCAMS library (AID 1159586). The following applies: recombinant PfPK6, Kinase-Glo ATP depletion luminescence.
In experiment [7] the target is Protein kinase 7 (PK7), Plasmodium falciparum 3D7 (PF3D7_0213400) (UniProt Q7YTF7). The experiment can be described thus: inhibition of Plasmodium PK7 catalytic activity – biochemical, TCAMS antimalarial set, Kinase-Glo luminescence (AID 1159587). The following applies: recombinant PfPK7, Kinase-Glo ATP depletion luminescence.
For experiment [8], the target named is Calcium-dependent protein kinase 4 (Plasmodium falciparum (isolate 3D7)) (UniProt Q8IBS5). The experiment is described as follows: PfCDPK4 kinase inhibitors, biochemical, TCAMS library (AID 1159588; cut-off not given, nearly all actives have IC50 up to about 0.91 µM). The following applies: recombinant PfCDPK4, Kinase-Glo ATP depletion luminescence.

SMILES strings stand for the structures. Unmarked numbers belong to inactive results. For part of these data: Potency and affinity values are given separately. Calls of active or inactive are those of the source. Unless noted, the rule behind the calls is not given here.

A word on the inhibition: it is the drop in the measured response relative to a control, in per cent.

Chain of L-lactate dehydrogenase (Plasmodium falciparum (isolate CDC / Honduras)) (Q27743 whole entry, looked up): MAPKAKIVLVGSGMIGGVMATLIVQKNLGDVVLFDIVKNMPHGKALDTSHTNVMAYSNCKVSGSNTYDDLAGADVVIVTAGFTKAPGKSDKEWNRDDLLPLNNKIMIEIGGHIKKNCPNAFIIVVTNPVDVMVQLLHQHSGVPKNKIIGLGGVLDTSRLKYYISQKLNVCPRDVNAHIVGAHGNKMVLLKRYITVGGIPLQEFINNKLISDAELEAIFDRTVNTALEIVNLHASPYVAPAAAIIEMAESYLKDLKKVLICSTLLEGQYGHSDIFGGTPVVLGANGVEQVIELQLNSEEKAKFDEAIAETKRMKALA
Chain of Protein kinase 7 (PK7), Plasmodium falciparum 3D7 (PF3D7_0213400) (Q7YTF7 1-343): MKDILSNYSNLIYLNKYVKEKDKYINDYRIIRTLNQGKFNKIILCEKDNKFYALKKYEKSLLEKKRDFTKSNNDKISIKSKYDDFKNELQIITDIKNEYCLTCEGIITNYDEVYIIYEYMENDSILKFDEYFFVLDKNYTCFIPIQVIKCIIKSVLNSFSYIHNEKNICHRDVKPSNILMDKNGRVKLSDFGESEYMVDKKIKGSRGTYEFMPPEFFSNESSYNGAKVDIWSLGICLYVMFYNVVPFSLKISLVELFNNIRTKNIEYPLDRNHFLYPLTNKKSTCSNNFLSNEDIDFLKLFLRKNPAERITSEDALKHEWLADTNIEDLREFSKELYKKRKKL
Chain of Plasmodium falciparum protein kinase 6 (PK6, PF3D7_1337100) (Q8IDW1 1-305): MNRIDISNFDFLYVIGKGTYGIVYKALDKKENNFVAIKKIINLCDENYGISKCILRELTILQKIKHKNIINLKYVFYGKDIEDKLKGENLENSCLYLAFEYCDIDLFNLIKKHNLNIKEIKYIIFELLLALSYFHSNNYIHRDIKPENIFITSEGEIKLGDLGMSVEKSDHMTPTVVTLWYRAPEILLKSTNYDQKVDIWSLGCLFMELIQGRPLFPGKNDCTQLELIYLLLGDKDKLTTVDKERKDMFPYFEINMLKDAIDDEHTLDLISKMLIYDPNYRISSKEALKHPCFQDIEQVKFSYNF
Chain of Calcium-dependent protein kinase 4 (Plasmodium falciparum (isolate 3D7)) (Q8IBS5 whole entry, looked up): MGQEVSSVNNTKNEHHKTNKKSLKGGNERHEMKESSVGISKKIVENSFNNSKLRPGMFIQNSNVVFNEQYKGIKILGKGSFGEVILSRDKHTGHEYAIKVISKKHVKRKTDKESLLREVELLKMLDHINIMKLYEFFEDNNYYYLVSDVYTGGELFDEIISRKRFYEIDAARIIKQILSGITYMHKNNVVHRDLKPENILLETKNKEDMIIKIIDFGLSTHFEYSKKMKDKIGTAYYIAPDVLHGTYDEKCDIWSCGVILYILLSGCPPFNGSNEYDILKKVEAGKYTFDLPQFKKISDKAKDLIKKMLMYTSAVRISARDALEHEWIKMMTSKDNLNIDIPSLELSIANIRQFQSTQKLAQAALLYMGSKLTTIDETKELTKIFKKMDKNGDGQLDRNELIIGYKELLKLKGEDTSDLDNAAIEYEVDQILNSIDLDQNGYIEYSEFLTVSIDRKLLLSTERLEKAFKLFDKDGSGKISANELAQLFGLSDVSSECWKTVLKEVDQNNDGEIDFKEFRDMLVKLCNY
Chain of Calcium-dependent protein kinase 1 (Plasmodium falciparum (isolate 3D7)) (P62344 whole entry, looked up): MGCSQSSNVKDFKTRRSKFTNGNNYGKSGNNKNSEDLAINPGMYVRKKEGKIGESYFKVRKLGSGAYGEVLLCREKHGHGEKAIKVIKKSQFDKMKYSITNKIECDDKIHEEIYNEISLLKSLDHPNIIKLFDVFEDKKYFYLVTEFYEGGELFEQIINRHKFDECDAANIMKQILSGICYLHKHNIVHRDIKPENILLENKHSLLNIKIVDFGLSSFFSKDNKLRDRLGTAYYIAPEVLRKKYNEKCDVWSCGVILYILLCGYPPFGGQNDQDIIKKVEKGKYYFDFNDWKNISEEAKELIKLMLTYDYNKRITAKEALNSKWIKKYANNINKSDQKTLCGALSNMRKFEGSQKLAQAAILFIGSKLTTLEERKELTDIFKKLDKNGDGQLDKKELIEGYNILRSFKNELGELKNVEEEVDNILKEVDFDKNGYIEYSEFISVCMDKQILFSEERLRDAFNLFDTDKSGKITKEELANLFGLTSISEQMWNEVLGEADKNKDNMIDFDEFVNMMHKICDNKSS

`Cc1cc(-c2ccc(NC(=O)Nc3ccc4nccc(N5CCN(C)CC5)c4c3)cc2C)cc(C)n1`: the growth inhibition in experiment [1] is 76% (active); in experiment [4], 100% (active). Further, the values for the inhibition in experiment [2] and in experiment [3] were -2% and 4%, respectively. Moreover, the result in experiment [5], in experiment [6], in experiment [7] and in experiment [8] was inactive.
As for `NC(N)=Nc1ccc(OCCCCCOc2ccc(N=C(N)N)cc2Br)c(Br)c1`, the values for the growth inhibition in experiment [1] and in experiment [4] were 95% (active) and 92% (active), respectively. Further, the inhibition in experiment [2] is 27%; in experiment [3] it was 0%. For the same molecule, the result in experiment [5], in experiment [6], in experiment [7] and in experiment [8] was inactive.
Take `COCCNCc1ccc(-c2cccc(CNc3ccc(OC)cc3)c2)cc1`: the growth inhibition in experiment [1] is 2%; in experiment [4] it was 94% (active). Also, the inhibition in experiment [2] is 16%; in experiment [3], -1%. Also, the result in experiment [5], in experiment [6], in experiment [7] and in experiment [8] was inactive.
Regarding `Cc1ccc(-c2ccc(Cl)cc2Oc2cnc(N)nc2N)o1`, the growth inhibition in experiment [1] was 3%; in experiment [4], 102% (active). Besides, the inhibition in experiment [2] was 15%; in experiment [3], -2%. In addition, the result in experiment [5], in experiment [6], in experiment [7] and in experiment [8] was inactive.
With `OCCN1CCN(C(=S)NC2CCCCC2)CC1`, the values for the growth inhibition in experiment [1] and in experiment [4] were -1% and 93% (active), respectively. Besides, the inhibition was 49% in experiment [2] and 1% in experiment [3]. For the same molecule, the outcome in experiment [5], in experiment [6], in experiment [7] and in experiment [8] was inactive.
For `CC(c1cccc(S(=O)(=O)NCc2ccc(Cl)cc2Cl)c1)N1CCC(N2CCCCC2)CC1` (stereo not drawn), the growth inhibition is 40% in experiment [1] and 100% (active) in experiment [4]. In addition, the inhibition in experiment [2] was 36%; in experiment [3], -2%. For the same molecule, the result in experiment [5], in experiment [6], in experiment [7] and in experiment [8] was inactive.
Regarding `CCCC1N=C(N)N=C(N)N1c1cccc([N+](=O)[O-])c1` (stereo not drawn), the values for the growth inhibition in experiment [1] and in experiment [4] were 1% and 96% (active), respectively. Also, the inhibition is -4% in experiment [2] and 3% in experiment [3]. The result in experiment [5], in experiment [6], in experiment [7] and in experiment [8] was inactive.
On to `c1nc2nc3c(c(Nc4ccc5c(c4)CCC5)n2n1)CCC3`, for which the figures for the growth inhibition in experiment [1] and in experiment [4] were 70% (active) and 87% (active), respectively. For the same molecule, the inhibition was -1% in experiment [2] and -5% in experiment [3]. Further, the outcome in experiment [5], in experiment [6], in experiment [7] and in experiment [8] was inactive.
Turning to `CC(C)CCN1CCCN(Cc2cccc(NC(=O)c3ccc(-c4ccccc4)cc3)c2)CC1`, the growth inhibition in experiment [1] was 21%; in experiment [4] it was 92% (active). Further, the inhibition in experiment [2] is 27%; in experiment [3], 7%. Besides, the result in experiment [5], in experiment [6], in experiment [7] and in experiment [8] was inactive.
With `CCCOc1ccc(NC(=O)c2cccs2)cc1Cl`, the growth inhibition in experiment [1] was 86% (active); in experiment [4], 88% (active). The values for the inhibition in experiment [2] and in experiment [3] were 1% and -4%, respectively. Besides, the result in experiment [5], in experiment [6], in experiment [7] and in experiment [8] was inactive.
Consider `O=S(=O)(c1cc(Cl)c(Cl)cc1Cl)N1CCCCC(c2ccc(C(F)(F)F)cc2)=N1`, for which the growth inhibition in experiment [1] is 99% (active); in experiment [4], 98% (active). The inhibition in experiment [2] is 9%; in experiment [3], -1%. The outcome in experiment [5], in experiment [6], in experiment [7] and in experiment [8] was inactive.
For the molecule `Cc1ncc(CN2CCC(C(=O)Nc3ccc(-c4nc5ccccc5o4)cc3)CC2)s1`, the values for the growth inhibition in experiment [1] and in experiment [4] were 92% (active) and 82% (active), respectively. Also, the inhibition in experiment [2] is -14%; in experiment [3], 1%. In addition, the outcome in experiment [5], in experiment [6], in experiment [7] and in experiment [8] was inactive.
On to `CN(C)CCOC(=O)C1(O)CCC2CC1C2(C)C` (stereo not drawn), for which the figures for the growth inhibition in experiment [1] and in experiment [4] were -5% and 95% (active), respectively. In addition, the inhibition is 10% in experiment [2] and -9% in experiment [3]. The result in experiment [5], in experiment [6], in experiment [7] and in experiment [8] was inactive.
In the case of `COc1cccc(Nc2nc(C)cc(NC3CCN(Cc4ccccc4)CC3)n2)c1`, the growth inhibition in experiment [1] is 46%; in experiment [4] it was 102% (active). The inhibition is 15% in experiment [2] and 8% in experiment [3]. For the same molecule, the result in experiment [5], in experiment [6], in experiment [7] and in experiment [8] was inactive.
For `CCCCN1CCN(CC(O)CNC(=O)Nc2ccc(Cl)cc2)CC1` (stereo not drawn), the growth inhibition in experiment [1] was 99% (active); in experiment [4], 101% (active). The inhibition in experiment [2] is 17%; in experiment [3], -3%. In addition, the result in experiment [5], in experiment [6], in experiment [7] and in experiment [8] was inactive.
Regarding `Cc1cc2c(cc1C(F)(F)F)N(C(=O)Nc1cc(OCCN(C(C)C)C(C)C)cc(C(F)(F)F)c1)CC2`, the growth inhibition is 86% (active) in experiment [1] and 100% (active) in experiment [4]. Besides, the inhibition in experiment [2] was 42%; in experiment [3], -2%. Further, the outcome in experiment [5], in experiment [6], in experiment [7] and in experiment [8] was inactive.
For the molecule `N#Cc1ccc2[nH]cc(-c3cn4cc(SC5CCCC5)ccc4n3)c2c1`, the results for the growth inhibition in experiment [1] and in experiment [4] were 21% and 92% (active), respectively. Besides, the figures for the inhibition in experiment [2] and in experiment [3] were 1% and 3%, respectively. The result in experiment [5], in experiment [6], in experiment [7] and in experiment [8] was inactive.
Turning to `COc1ccc(C(=C(C)CC(C)C(=O)O)c2ccccc2)cc1` (stereo not drawn), the growth inhibition in experiment [1] was -2%; in experiment [4] it was 95% (active). The figures for the inhibition in experiment [2] and in experiment [3] were 6% and -8%, respectively. Besides, the result in experiment [5], in experiment [6], in experiment [7] and in experiment [8] was inactive.
Turning to `CCOc1c(N2CCN(CCCCNC(=O)c3ccc(NC(=O)c4ccc(Cl)cc4)cc3)CC2)ccc2ccccc12`, the figures for the growth inhibition in experiment [1] and in experiment [4] were 45% and 100% (active), respectively. The inhibition in experiment [2] is 18%; in experiment [3] it was 0%. The outcome in experiment [5], in experiment [6], in experiment [7] and in experiment [8] was inactive.
For `Cc1cnc(NCCc2ccc(F)cc2)nc1NCCC(=O)Nc1ccccc1`, the growth inhibition is 17% in experiment [1] and 89% (active) in experiment [4]. Moreover, the results for the inhibition in experiment [2] and in experiment [3] were 3% and 6%, respectively. Moreover, the outcome in experiment [5], in experiment [6], in experiment [7] and in experiment [8] was inactive.
With `O=C(Nc1ccc(C(F)(F)F)cc1)NC1CCN(c2ccnc3cc(Cl)ccc23)CC1`, the growth inhibition in experiment [1] was 74% (active); in experiment [4], 102% (active). In addition, the inhibition in experiment [2] is 22%; in experiment [3] it was -3%. The outcome in experiment [5], in experiment [6], in experiment [7] and in experiment [8] was inactive.
